Data on 40 molecules can be found in PubChem BioAssay (Tox21).

Where “and” joins values, the source holds several entries; their conditions need not be identical. Equal entries are not always repeated. Inconclusive results are not listed. Where a call stands in place of a potency, no number is given. The source holds several records for some structures; these can differ, active in one and inactive in another. Calls of active or inactive are those of the source. Calls come from the whole dose curve; as a rule, active = well fitted activation curve with a large enough effect in the repeat runs; inconclusive = weak or mixed curves; inactive = flat fitted curve, though single readings scatter.
Potency is the fitted concentration of half-maximal effect.

The test can be described thus: A CellTox Green Cytotoxicity Assay to monitor cytotoxicity in HEK293 cells - 40 hour (AID 1224871). Note: nearly all actives have a fitted effect of over 45% in size. To be noted: CellTox Green fluorescence; series mostly up to 76.8 µM. The text has this:
National Center for Advancing Translational Sciences [NCATS]
NIH Chemical Genomics Center [NCGC]
U.S. Environmental Protection Agency [EPA]
National Institutes of Environmental Health Sciences [NIEHS]
National Toxicology Program [NTP]
Cell-based models are critical for drug discovery. Determining the natural cytotoxic effects resulting from test compounds is an essential research activity. A CellTox Green Cytotoxicity Assay to monitor cytotoxicity in real time of continues cell culture during 40 hours of the compound treatment was used to screen Tox21 10K library compounds in Hek293 cells. CellTox Green Cytotoxicity Assay is a nonlytic, homogeneous, biofluorescent method to measure cytotoxicity in cell culture after experimental manipulation. The assay system uses a proprietary asymmetric cyanine dye that is excluded from viable cells but preferentially stains the dead cell's DNA. […] Viable cells produce no appreciable increases in fluorescence. Therefore, the fluorescence signal produced by the binding interaction with dead cell DNA is proportional to cytotoxicity.
The mixture of Hek293 cell suspension and reagents were dispensed at 600cells/6 ul/well in 1536-well tissue culture treated black solid bottom plates using a Multidrop dispenser. After the assay plates were incubated at a 37 C/5% CO2 incubator for 5 hours, 23 nL of compounds dissolved in DMSO, positive and negative controls was transferred to the assay plate by a pintool work station. The plates were incubated at 37 C for 40 hours. The fluorescence intensity were measured at 0h, 8h, 16h, 24h, 32h and 40h time points using ViewLux plate reader during compound treatment.
In the case of `Nc1c(N=Nc2ccc(-c3ccc(N=Nc4cc(S(=O)(=O)O)c5ccccc5c4N)cc3)cc2)cc(S(=O)(=O)O)c2ccccc12`, the Potency entry is “inactive”.
For the molecule `CCN(Cc1c(F)cccc1Cl)c1c([N+](=O)[O-])cc(C(F)(F)F)cc1[N+](=O)[O-]`, the Potency entry was “inactive”.
As to `CCCCCCCCCCCC[N+](C)(C)Cc1ccccc1`, the Potency was 42.8 µM (active) and 47.4 µM (active) and 23.9 µM (active).
As to `CC(O)(P(=O)(O)O)P(=O)(O)O`, the Potency entry was “inactive”.
With `CCCCOC(=O)c1ccc(O)cc1` the figure was 49.6 µM (active) and inactive.
Regarding `NC(=O)c1cccnc1`, the Potency result was “inactive”.
Under `Nc1ccc([N+](=O)[O-])cc1O` stands “inactive”.
In the case of `COc1cccc(O)c1O`, the Potency result is “inactive”.
On to `C/C=C/C=C/C(=O)O`, for which the Potency entry is “inactive”.
For the molecule `NC(=O)n1c(O)c(C(=O)c2cccs2)c2cc(Cl)ccc21`, the Potency result was “inactive”.
In the case of `NS(=O)(=O)c1cc2c(cc1Cl)NCNS2(=O)=O`, the Potency result is “inactive”.
In the case of `O=C1c2c(O)cccc2Cc2cccc(O)c21`, the Potency result is “inactive”.
For the molecule `O=C(O)CC(O)C(=O)O` (stereo not given), the Potency entry was “inactive”.
As to `C1CCC(C(CC2CCCCN2)C2CCCCC2)CC1` (stereo not given), the Potency was 16.9 µM (active).
Under `Nc1c2c(nc3ccccc13)CCCC2` stands “inactive”; under `COc1ccc(C(Cl)=C(c2ccc(OC)cc2)c2ccc(OC)cc2)cc1`, “inactive”; under `CCOc1ccc(NC(C)=O)cc1`, “inactive”.
Take `NC1CCCCC1`: the Potency entry is “inactive”.
Take `CN(C)C(=O)Nc1ccc(Cl)c(Cl)c1`: the Potency entry was “inactive”.
`O=C1NS(=O)(=O)c2ccccc21`: the Potency result is “inactive”.
As to `CC(=O)CCC(=O)O`, the Potency result was “inactive”.
As for `O=C1OC2(c3ccccc31)c1cc(Br)c(O)c(Br)c1Oc1c2cc(Br)c(O)c1Br`, the Potency was 3.95 µM (active) and 11.3 µM (active) and 7.56 µM (active).
For `O=C1O[C@H]([C@@H](O)CO)C(O)=C1O`, the Potency result is “inactive”.
With `CC(C)C(=O)Nc1ccc([N+](=O)[O-])c(C(F)(F)F)c1` the entry was “inactive”; with `Cc1ncc([N+](=O)[O-])n1CCO`, “inactive”.
Turning to `CC1(C)S[C@@H]2[C@H](NC(=O)[C@H](N)c3ccccc3)C(=O)N2[C@H]1C(=O)O`, the Potency entry was “inactive”.
With `CCc1nc(N)nc(N)c1-c1ccc(Cl)cc1` the entry was “inactive”; with `CN(C)CCOC(C)(c1ccccc1)c1ccccn1` (stereo not given), “inactive”; with `C=CCc1ccc(O)c(OC)c1`, “inactive”.
`O=c1[nH]cnc2c1ncn2[C@H]1CC[C@@H](CO)O1`: the Potency result was “inactive”.
Regarding `F[B-](F)(F)F`, the Potency entry is “inactive”.
Regarding `COc1ccc2c(c1)c(CC(=O)O)c(C)n2C(=O)c1ccc(Cl)cc1`, the Potency entry is “inactive”.
As to `CC/C(=C(\c1ccccc1)c1ccc(OCCN(C)C)cc1)c1ccccc1`, the Potency was 24.7 µM (active) [middle of 5 runs].
Consider `CCCCNC(=O)NS(=O)(=O)c1ccc(C)cc1`, for which the Potency entry was “inactive”.
With `CN(N=O)C(=O)N[C@@H]1[C@@H](O)[C@H](O)[C@@H](CO)O[C@@H]1O` the entry was “inactive”.
For the molecule `CCCCCCCC(=O)OCC(COC(=O)CCCCCCC)OC(=O)CCCCCCC`, the Potency result was “inactive”.
With `Cc1ncc([N+](=O)[O-])n1C` the entry was “inactive”.
On to `NC(CO)(CO)CO`, for which the Potency entry was “inactive”.
On to `Cc1cc(=O)oc2cc(O)ccc12`, for which the Potency entry was “inactive”.
With `O=S1(=O)OC(c2ccc(O)cc2)(c2ccc(O)cc2)c2ccccc21` the entry was “inactive”.
